Screening data (PubChem BioAssay)
Hits are enriched below; roughly 17% of the tested compounds scored in any of these assays.
HepG2 viability: qHTS for Inhibitors of TGF-b: Cytotox Counterscreen; HepG2 CAGA-GFP viability, ATP luminescence, 18 h; Potency, µM (doses to about 46.1 µM), for inactives: top-dose activity change, negative = cytotoxicity, hits mostly cytotoxic; hit rate 0.76% among 410,000; AID 588856, 2011
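HepG2 CAGA-GFP cells (1000/well, DMEM with 1% FBS) received compound, then TGF-beta at 500 pg/mL final, and were incubated 18 hours at 37 degrees C. Viability was read by CellTiter-Glo luminescence. Media-only wells were set as complete cell-killing and DMSO as no toxicity.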
DT40 TDP1 CPT: qHTS for Inhibitors of human tyrosyl-DNA phosphodiesterase 1 (TDP1): qHTS in cells in presence of CPT | Potency, µM (doses to about 46.2 µM), for the others: at the highest dose activity change, negative = growth inhibition, most hits filed as inhibitors | chicken DT40 Tdp1-/-;hTDP1 cells + 20 nM CPT, ATP luminescence, 48 h | hit rate 12% among 420,000; also: % is scaled to controls: 0 for no effect and ±100 for the full control effect; nearly all actives have a fitted effect of over 55% in size
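Cell growth measured by CellTiter-Glo luminescence after a minimum 48 h, 37 C compound exposure with 20 nM CPT in Tdp1-knockout DT40 cells stably expressing hTDP1, seeded 400/well; qHTS titration format.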
TGFb inhibitor: qHTS for Inhibitors of TGF-b. HepG2 CAGA-GFP TGF-b/SMAD3 reporter, GFP fluorescence, 18 h; TGF-beta stimulated, 500 pg/mL final. Potency, µM (doses to about 46.1 µM), for the others: at the highest dose activity, negative = inhibition, usual class: inhibitors. hit rate 1.2% among 410,000. AID 588855, 2011; also: % is scaled to controls: 0 for no effect and ±100 for the full control effect; nearly all actives have a fitted effect of over 65% in size
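TGF-beta reporter screen: HEPG2 CAGA-GFP, 1% FBS, 500 pg/mL TGF-beta final, 18 h; per-cell GFP summed per well; curves fitted and categorized by class.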
DT40 TDP1 no CPT: qHTS for Inhibitors of human tyrosyl-DNA phosphodiesterase 1 (TDP1): qHTS in cells in absence of CPT. hit rate 15% among 420,000. AID 686978, 2013. Potency, µM (highest dose often 46.2 µM), for inactives: top-dose activity change, negative = growth inhibition, actives largely listed as inhibitors. DT40 Tdp1-/- hTDP1 cells, no CPT, ATP luminescence, 48 h; also: % is scaled to controls: 0 for no effect and ±100 for the full control effect; nearly all actives have a fitted effect of over 55% in size
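DT40 Tdp1-/-;hTDP1 cells, no CPT (DMSO vehicle only), 400 cells/well; compounds pin-transferred; ≥48 hr, 37 °C; CellTiter-Glo 30 min RT dark, luminescence read.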
HT1080-NT tox: qHTS for induction of synthetic lethality in tumor cells producing 2HG: qHTS for the HT-1080-NT fibrosarcoma cell line | AID 686970, 2013 | HT-1080-NT fibrosarcoma viability, CellTiter-Glo ATP luminescence, 48 h | Potency, µM (highest dose often 46.1 µM), without a hit: at the top dose activity, negative = less viability, most hits filed as cytotoxic | hit rate 1.6% among 360,000;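 also: NT is the 2HG producing partner of a matched IDH1 knockdown line; 0% = DMSO-treated cells and -100% = media-only wells without cells; nearly all actives have a fitted effect of over 55% in size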
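HT-1080-NT; 750 cells/well; 5% FBS RPMI; 48 h compound, 37 degrees C; CellTiter-Glo luminescence; curve fitting and curve-class assignment.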
HT1080 IDH1KD tx: qHTS for induction of synthetic lethality in tumor cells producing 2HG: qHTS for the HT-1080-IDH1KD cell line | HT-1080 IDH1 knockdown viability, ATP luminescence, 48 h | Potency, µM (top dose mostly 46.1 µM), for the others: at the highest dose activity, negative = toxicity, most hits filed as cytotoxic | hit rate 2% among 360,000;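 also: 0% = DMSO wells and -100% = cell-free medium wells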
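Assay cells: HT-1080 with IDH1 knockdown, 750 per well, RPMI/5% FBS. Exposure: 48 h at 37 °C following 2 h pre-incubation. Read: CellTiter-Glo luminescence; fitted concentration-response, curve class assigned.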
* = called active by the depositor; ? = inconclusive; . = no result given; [ ] = dose if it differs, or a comment. Calls follow the shape of the dose curve; as a rule, active = well fitted curve in the direction sought with a large enough effect; inconclusive = small, poorly fitted or top-dose-only effect, or another doubt; inactive = no such curve, though single readings can be large; an effect the other way counts as inactive or inconclusive. Potency is read from the fitted curve at half-maximal effect.

SMILES	HepG2 viability	DT40 TDP1 CPT	TGFb inhibitor	DT40 TDP1 no CPT	HT1080-NT tox	HT1080 IDH1KD tx
O=C(CCN1C(=O)/C(=C/c2ccccc2Cl)SC1=S)NC1CCCC1	34%	8.2µM*	15%	9.2µM*	-3%	-2%
COc1ccc2cc3c(N)c(C(=O)N4CCCC4)sc3nc2c1	-35%	?	?	21µM*	6%	0%[9.24 µM]
C[C@H](NC(=O)[C@@H]1Cc2ccccc2CN1)C(=O)NC1CCCC1	-5%	-2%	0%	2%	1%	10%
CCCc1cc(=O)[nH]c2nnc(SCC(=O)Nc3ccc4c(c3)OCCO4)n12	27%	3%	1%	-3%	10%	15%
COc1ccc(C(=O)/C(=C/O)N=Nc2ccc(F)cc2)cc1	-38%	?	?	?	?	?
CC(=O)Nc1cccc(-c2nc3ccc(NC(C)=O)cc3[nH]2)c1	-14%	9%	1%	-9%	3%	-1%
CCOc1ccccc1C(=O)NC(C(=O)NCCc1ccccn1)C(C)C (configuration not stated)	-2%	?	3%	?	-7%	10%
Cc1cc2cc3c(cc2nc1SCC(=O)N1c2ccccc2CC1C)OCO3 (configuration not stated)	-35%	?	-11%	21µM*	?	2%[9.24 µM]
O=[N+]([O-])c1ccc(N/N=C/c2sc(N3CCOCC3)nc2-c2ccccc2)c(S(=O)(=O)Nc2ccccc2Cl)c1	-29%	3.3µM*	-15%	1.8µM*	0%	-11%
CCC(=O)N1CCc2cc(S(=O)(=O)NCCC(=O)NCc3ccc(C)cc3)ccc21	-19%	21µM*	?	?	.	.
Cc1ccc(C(=O)N2CCN=C2SCc2ccc([N+](=O)[O-])cc2)cc1	2%	?	-24%	15µM*	-5%	-13%
Cc1ccc(S(=O)(=O)NC(C)CCc2ccccc2)cc1 (configuration not stated)	-2%	?	1%	-25%	-2%	-6%
O=C(Nc1cccc(C(=O)O)c1)/C(=C\c1ccc(F)cc1)NC(=O)c1ccco1	1%	18%	3%	11%	8%	15%
CCN(c1ccc(OC)cc1)S(=O)(=O)c1ccc2c(c1)CC(C)N2C(=O)C1CC1 (configuration not stated)	-1%	21µM*	-16%	18µM*	-6%	-12%
CCOC(=O)[C@]12CCCC=C1N(CCc1ccc(OC)c(OC)c1)C(=O)[C@H](CC(=O)NCc1ccc(C)o1)C2	.	13µM*	.	16µM*	15%	5%
Nc1nc2ccccc2n1/N=C/c1ccc(-c2ccccc2)o1	-63%	?	?	16µM*	-14%	-11%
CCOC(=O)N1CCN(C(=O)Cn2nc(C)n3nc(-c4ccccc4)cc3c2=O)CC1	-11%	-30%	-1%	?	0%	11%
CC(C)c1ccc(C2=CC(c3cccc(Cl)c3)n3c(nc4ccccc43)N2)cc1 (configuration not stated)	-23%	?	-30%	16µM*	.	.
COc1ccccc1N1CCN(C(=O)CCS(=O)(=O)c2ccc3c(c2)oc(=O)n3C)CC1	5%	-10%	9%	27%	10%	11%
CNC(=O)/C(C#N)=C/c1cc(C)n(-c2ccc(N3CCOCC3)cc2)c1C	-2%	3.3µM*	6%	?	10%	2%
O=C(NC1CCCCC1)c1ccc(CSc2nc3cccnc3n2Cc2ccccc2F)cc1	-26%	?	?	21µM*	.	.
Cc1c(C(=O)NCc2ccccc2)oc2ccc(S(=O)(=O)N3CCCC3)cc12	-31%	?	1%	?	-21%	?
CN(C)CC(=O)Nc1nc(-c2ccccc2)cs1	4%	-13%	-6%	?	23%	16%
CC(Oc1ccc(Cl)cc1Cl)C(=O)NCCC1=CCCCC1 (configuration not stated)	-36%	?	?	?	-27%	-13%
COc1ccc(-n2c3c(cc(C(=O)Nc4cccc(C)n4)c2=O)C(=O)CC(C)(C)C3)cc1	6%	-2%	-14%	-4%	2%	5%
SMILES	HepG2 viability	DT40 TDP1 CPT	TGFb inhibitor	DT40 TDP1 no CPT	HT1080-NT tox	HT1080 IDH1KD tx
O=C(COC(=O)COc1ccccc1)Nc1ncc([N+](=O)[O-])s1	3%	23µM*	-5%	?	4%	-3%
Cc1cc(C)cc(NC(=O)Cn2nnc(C(=O)NCc3ccc4c(c3)OCO4)c2N)c1	2%	-4%	1%	0%	18µM*	?
Cc1[nH]nc(N=CC2=C(O)CC(c3ccco3)CC2=O)c1-c1ccccc1 (configuration not stated)	-15%	?	6%	?	?	10%
COc1ccc(F)cc1Cn1nc(C(=O)O)c2ccccc2c1=O	-8%	10%	0%	-30%	-3%	-3%
CC(C)COC(=O)C(C#N)c1nc2ccccc2nc1N1CCN(Cc2ccccc2)CC1 (configuration not stated)	-16%	?	-20%	?	9%	15%
CN(C)c1ccc(C2C=C(c3ccc(Cl)cc3OC(F)F)Nc3ncnn32)cc1 (configuration not stated)	-2%	9.2µM*	-3%	18µM*	?	?
COc1ccc(C(=O)c2sc3nc(-c4ccc(F)cc4)ccc3c2N)cc1	3%	-23%	-2%	-13%	.	.
Cn1cccc1C(=O)NC(=O)COC(=O)c1ccc(S(C)(=O)=O)c([N+](=O)[O-])c1	-108%	4µM*	?	4.5µM*	?	?
C=CCN(Cc1cccc(OC)c1OC)C(=O)Oc1ccccc1	-1%	?	5%	1%	-2%	-6%
CCOc1ccc(CCNC(=O)c2cc3sccc3n2CC)cc1OCC	-7%	5.2µM*	0%	5.8µM*	-9%	-1%
O=C(c1ccc(NC(=O)C(c2ccccc2)c2ccccc2)cc1)c1ccc(C(=O)O)c(C(=O)O)c1	1%	9%	-1%	-11%	18%	11%
COC(=O)c1cc(Cl)c(NC(=O)C(C)C)cc1OC	-36%	28%	-3%	10%	17%	13%
CCOc1ccc(S(=O)(=O)NCCC(=O)N(CC)CC(=O)Nc2c(F)cccc2F)cc1	2%	12%	1%	?	9%	1%
